Screen size: about 43,000 compounds; about 830 (1.9%) were called active. About 30% were inconclusive and are not listed. The calls were made as follows: active = clear falling dose curves in both reporters; inconclusive = both reporters move, but less clearly or upward; inactive = either reporter flat; the % is the NLuc reporter signal. The entries come from a sample that favours actives as a whole. Where a call stands in place of a potency, no number is given.
Potency is read from the fitted curve at half-maximal effect.

The nature of the experiment: Cell-based coincidence reporter assay to measure PMP22 gene transcription in S16 Pmp22-F2sN cells - Primary screen. The following applies: S16 Pmp22-F2sN Schwann cells (luciferase reporters placed in the Pmp22 gene), FLuc/NLuc coincidence luminescence, 24 h; series mostly up to 57.5 µM. The text has this:
Assay Provider: Jim Inglese Ph.D. National Center for Advancing Translational Science, National Institutes of Health, Rockville, MD CMT is a heterogeneous group of neurological disorders that affect approximately 1 in 2,500 people. In particular, the most common form of CMT, CMT1A is genetically linked to the duplication of the PMP22 gene which leads to Schwann cell overexpression, thus manifesting itself as a typical case of dose-sensitive diseases. To identify small molecule compounds that can mediate the expression of PMP22 we developed a phenotypic assay screening strategy by utilizing genome editing techniques to construct Schwann cell lines containing novel reporter technology to monitor the transcriptional or translational regulation of PMP22. For high sensitivity we use a bioluminescent reporter system embedded in the 3' UTR of the PMP22 gene (S16(c9) Pmp22-F2sN) to identify compounds that inhibit gene expression. […] We can further discriminate the effect of all transcriptionally active molecules on PMP22 translation or stability with an assay that incorporates a short NLuc peptide (HiBiT) at the C-terminus of expressed PMP22 (S16(f8) PMP22-HiBiT) allowing alpha complementation and luminescence detection of membrane-associated PMP22 protein. These assays were screened against the NCATS Sytravon Library Collection. Miniaturization of these assays to 1536-well plate format for quantitative high throughput screening (qHTS) yielded rich data sets immediately from the qHTS assay (S16(c9) Pmp22-F2sN), when compared with data from a cell viability assay (Cell TiterGlo) to identify compounds that decreased the output signals through cellular toxicity to streamline the selection process of actives for subsequent characterization using the HiBiT assay (S16(f8) PMP22-HiBiT).
Cell-based coincidence reporter assay to measure PMP22 gene transcription in S16 Pmp22-F2sN cells PROTOCOL TABLE (format as described by Inglese J, Shamu CE and Guy RK. 2007) SEQUENCE No. (e.g., 1, 2, 3, etc.); […] (e.g., Cells, Incubation, Reagent, etc.); VALUE and DESCRIPTION. 1. Cells. Add 500-1,000 cells in 4 uL in growth media (DMEM High Glucose, No Phenol Red media + 10% heat-inactivated FBS + 1% Pen/Strep supplemented media) per well into Greiner 1536-well white/solid bottom high base, TC-treated plates. 2. Compounds. Library compounds and controls added at 23nL per well, transferred by Pin Tool. 3. Incubation. Incubate plates at 37C, 5% CO2, 95% RH for 24 h. 4. Reagent. Add 3.5uL Nano-Glo Dual-Luciferase Reporter Assay System reagent 1: Lysis and FLuc reagent per well of Greiner 1536-well plates. 5. Incubation. Incubate plates at room temperature for 10 min., protect from light. 6. Detector. FLuc luminescence measured using CCD-based camera (Viewlux). 7. Reagent. Add 3.5uL Nano-Glo Dual-Luciferase Reporter Assay System reagent 2: Stop&Glo reagent per well of Greiner 1536-well plates. 8. Incubation. Incubate plates at room temperature for 10 min., protect from light. 9. Detector. NLuc luminescence measured using CCD-based camera (Viewlux). NOTES (numbers refer to Sequence numbers above; values are from representative experiments) 6. Luminescence Read #1 (FLuc): Clear filter; Exposure = 10 sec, Gain = High, Speed = Slow, Binning = 2X 9. Luminescence Read #2 (NLuc): Clear filter; Exposure = 1 sec, Gain = High, Speed = Slow, Binning = 2X REFERENCES: 1. Inglese J, Shamu CE and Guy RK, Reporting data from high throughput screening of small molecule libraries, Nature Chemical Biology, 2007, 3(8): 438-441. doi.org/10.1038/nchembio0807-438 2. Yasgar A, Shinn P, Jadhav A, Auld DS, Michael S, Zheng W, Austin CP, Inglese J and Simeonov A, Compound Management for Quantitative High-Throughput Screening. J. Assoc. Lab. Auto., 2008, 13: 79-89. doi: 10.1016/j.jala.2007.12.004
In general terms: In a reporter assay the amount or activity of a reporter protein is the signal.
Regarding `CCC(=O)N1CCc2cc(S(=O)(=O)NC(CC(C)C)C(=O)NCCc3cccc(C)c3)ccc21` (configuration not stated), the Potency result is “inactive”.

For the compound `CCOC(=O)c1scc(-c2ccccc2)c1S(=O)(=O)Nc1ccccc1F`, the Potency entry was “inactive”.

With `Cc1cccc(-n2c(SCC(N)=O)nc3c(oc4ccccc43)c2=O)c1`, the Potency entry was “inactive”.

Consider `Cc1nc2ccc(S(=O)(=O)NC(C(=O)NCc3ccccc3Cl)C(C)C)cc2s1` (configuration not stated), for which the Potency result is “inactive”.

With `COc1ccc(C)cc1N(C)C(=O)c1c(C)oc2ncnc(N3CCOCC3)c12`, the Potency result is “inactive”.

`CCOc1ccc(NC(=O)c2c(NC(=O)Cc3ccccc3)sc3c2CCC(C)C3)cc1` (configuration not stated): the Potency was 18.9 µM (active).

In the case of `O=C(CSc1oc(-c2ccc(F)cc2)nc1S(=O)(=O)c1ccc(Br)cc1)NC1CCCCC1`, the Potency result is “inactive”.

On to `Cc1cccc(C2CC(=O)Oc3c2c(=O)n(C)c2ccccc32)c1` (configuration not stated), for which the Potency result is “inactive”.

Take `CCOC(=O)Cc1ccc(NC(=O)Nc2c[nH]c(=O)[nH]c2=O)cc1`: the Potency result was “inactive”.

As to `COc1ccc(-c2onc(C)c2C)cc1S(=O)(=O)NCC1CCN(Cc2cccc(F)c2)CC1`, the Potency was 14.1 µM (active).

`Cc1ccc2nc(COc3ccc(NC(=O)COc4ccccc4F)cc3)cc(=O)n2c1`: the Potency result is “inactive”.

As for `O=C(c1ccc2c(c1)N(Cc1ccccc1F)C(=O)c1ccccc1S2(=O)=O)N1CCOCC1`, the Potency result was “inactive”.

Take `Cc1ccc(CSc2oc(-c3cccs3)nc2S(=O)(=O)c2ccc(C)cc2)cc1`: the Potency result was “inactive”.

`CC1CCN(S(=O)(=O)c2ccc3c(c2)N(CC(=O)NCCc2ccccc2)C(=O)CO3)CC1`: the Potency result was “inactive”.

As for `Cc1ccccc1CNC(=O)CSc1nnc(C)c2c(C)n(-c3ccccc3)nc12`, the Potency was 16.8 µM (active).

Regarding `COc1ccc(-c2nc(S(=O)(=O)c3ccccc3)c(N3CCCCC3)o2)cc1`, the Potency result is “inactive”.

As to `CSc1oc(-c2cccs2)nc1S(=O)(=O)c1ccc(Br)cc1`, the Potency result was “inactive”.

For `COc1ccccc1-c1cc(C(F)(F)F)nc(S(=O)(=O)CCCC(=O)Nc2ccc(F)cc2F)n1`, the Potency is 11.3 µM (active).

Turning to `O=C(NCCc1ccccc1)c1ccc2c(c1)N(Cc1ccc(F)cc1)C(=O)c1ccccc1S2(=O)=O`, the Potency entry is “inactive”.

Regarding `CC(=O)Nc1cc(C(=O)NCc2ccc(F)cc2)ccc1Sc1ccc(F)cc1`, the Potency result is “inactive”.

Consider `O=C(CCCn1c(=O)c2cccn2c2cccnc21)NCc1ccc(F)cc1`, for which the Potency is 17.9 µM (active).

Regarding `Cc1ccccc1CSc1nc2c([nH]c3ccccc32)c(=O)n1C`, the Potency entry is “inactive”.

`Cc1ccc(CCNC(=O)c2nnc(Cc3cccc(F)c3)o2)cc1`: the Potency entry was “inactive”.

With `O=C(CSc1nc(=O)n(Cc2cccnc2)c2c1CCC2)Nc1ccc(F)cc1F`, the Potency entry is “inactive”.

For the compound `CC1CCN(CCCNC(=O)CN2C(=O)CSc3ccc(S(=O)(=O)N4CCCCC4)cc32)CC1`, the Potency result was “inactive”.

On to `CCc1ccc(NC(=O)CSc2nc3c([nH]c4ccccc43)c(=O)n2-c2cccc(OC)c2)cc1`, for which the Potency result was “inactive”.

As for `COc1ccc(CNC(=O)C2=Cc3cccc(OC)c3OC2)cc1OC`, the Potency result is “inactive”.

`Cn1nnnc1SCCCNCc1ccc(Cl)cc1`: the Potency entry was “inactive”.

In the case of `CC(CNC(=O)c1nnc(Cc2cccc(F)c2)o1)c1ccccc1` (configuration not stated), the Potency result is “inactive”.

Consider `Cc1ccc(C(=O)N2c3ncnn3C3(CCCCC3)[C@@H]3CCCC[C@@H]32)cc1`, for which the Potency result was “inactive”.

Consider `CCOC(=O)c1ccc(NC(=O)c2nc(SCc3ccc(F)cc3)ncc2Cl)cc1`, for which the Potency result is “inactive”.

Turning to `COc1ccc(CCNc2nc(-c3ccc(F)cc3)cc(C(F)(F)F)n2)cc1OC`, the Potency entry is “inactive”.

As for `Cc1cc(C)cc(NC(=O)Cc2csc(C)n2)c1`, the Potency result is “inactive”.

On to `CCOC(=O)c1c(NC(=O)c2cc(CC)on2)sc(C(C)=O)c1C`, for which the Potency entry was “inactive”.

For the compound `CCCn1c(=N)c(C(=O)NCc2ccccc2)cc2c(=O)n3cccc(C)c3nc21`, the Potency is 2.24 µM (active).

As for `COc1ccc(S(=O)(=O)Nc2cc3c(C(=O)OC(C)C)c(C)oc3c3ccccc23)cc1`, the Potency is 11.3 µM (active).

In the case of `Cc1ccc2oc(C(=O)Nc3ccc(S(=O)(=O)N4CCCCCC4)cc3)cc(=O)c2c1`, the Potency entry was “inactive”.

For the compound `CCOC(=O)c1ccc(NC2=CC(c3ccc(OCC)cc3)N(c3ccc(C(=O)OCC)cc3)C2=O)cc1` (configuration not stated), the Potency entry was “inactive”.

In the case of `Cc1ccccc1NC(=O)CCOc1ccccc1`, the Potency entry was “inactive”.

In the case of `Cc1ccc(Cn2c(C)c3cnn(CC(=O)NCc4ccccc4)c(=O)c3c2C)cc1`, the Potency was 8.43 µM (active).

Consider `Cc1ccc(C)c(N2CCN(C(=O)Cn3nc(C)c4sc5ccccc5c4c3=O)CC2)c1`, for which the Potency result was “inactive”.

As for `CCOC(=O)c1ccc(NC(=O)C2CC(=O)NC(=Nc3ccc(C)c(C)c3)S2)cc1` (configuration not stated), the Potency entry is “inactive”.

For `CCc1ccc(NC(=O)c2cc(S(=O)(=O)N3CCCC(C)C3)cn2C)cc1` (configuration not stated), the Potency entry was “inactive”.

Regarding `O=C(NCc1ccccc1Cl)c1cccn1-c1nnc(N2CCCCC2)s1`, the Potency result was “inactive”.

As for `Cc1cc(C)cc(-n2c(SCC(=O)NCC3CCCO3)nc3c([nH]c4ccccc43)c2=O)c1` (configuration not stated), the Potency entry is “inactive”.

With `O=C(c1ccc(C(F)(F)F)cc1)N1CCC(c2nc(-c3ccc(S(=O)(=O)N4CCCC4)cc3)no2)CC1`, the Potency is 14.2 µM (active).

As for `CCC(C)c1ccc2oc(-c3ccc(NC(=O)c4cc5ccccc5o4)cc3)nc2c1` (configuration not stated), the Potency entry is “inactive”.

For `COc1ccccc1-c1cc2nc(C)c(CCC(=O)NC3CCCCC3)c(C)n2n1`, the Potency entry is “inactive”.

Consider `O=c1c2cccnc2n(Cc2cccc(F)c2)c(=O)n1Cc1ccccc1Cl`, for which the Potency result is “inactive”.

Consider `COc1ccccc1CCNC(=O)c1cccn1-c1nnc(N2CCCCC2)s1`, for which the Potency result is “inactive”.

Turning to `COc1cccc(C(=O)N(Cc2cccc(Cl)c2)Cc2ccco2)c1`, the Potency result was “inactive”.

With `NC(=O)CSc1nc2c(oc3ccccc32)c(=O)n1Cc1ccccc1`, the Potency result was “inactive”.
